Reference: PubChem BioAssay
“And” between values parts separate entries of the source, which are not always exact repeats. Equal values may be shown once. The source made the active and inactive calls.

Key:
[1] = tested on: Plasmodium falciparum Sir2 (PF13_0152, Sir2A); assay: pfSir2 binders on small-molecule microarrays, primary screen, biochemical, small-molecule microarray, 635 nm fluorescence (AID 1098); details: small-molecule microarray binding, fluorescence 635 nm; higher = more signal;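 further: score merges spot fluorescence intensity with its signal-to-noise ratio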
[2] = small-molecule microarray binders of probe aDKK1, primary screen, biochemical, biotinylated probe, 635/667 nm fluorescence (AID 1099); details: higher = more signal; small-molecule microarray, probe aDKK1, fluorescence unless noted;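 further: score merges 667nm spot fluorescence with signal to noise across triplicate slides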
[3] = small-molecule microarray binders of probe aCHRDL2, primary screen, biochemical, biotinylated probe, 635/667 nm fluorescence (AID 1100); details: higher = more signal; small-molecule microarray, probe aCHRDL2, fluorescence unless noted
[4] = splicing luciferase reporter signal modulators, primary screen, spliceosome inhibition project, cell-based, HEK293, splice +/- reporter (AID 1101); details: luminescence, 24 h; higher = more signal, called active from +8 up or from −8 down unless noted;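 further: HEK293 cells carrying a splicing-competent luciferase reporter gene; test concentration not given here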
[5] = target: Fibroblast growth factor 10 (Homo sapiens) (UniProt O15520); assay: FGF10 binders on small-molecule microarrays, primary screen, biochemical, small-molecule microarray, 635 nm fluorescence (AID 1102); details: FGF10 binding, fluorescence 635 nm, higher = more signal
[6] = tested on: glycogen synthase kinase-3 (GSK3A per assay name; protocol says GSK3B); assay: GSK3 binders on small-molecule microarrays, primary screen, biochemical, small-molecule microarray, 635 nm fluorescence, GSK3A (AID 1103); details: small-molecule microarray binding, fluorescence 635 nm; higher = more signal; further: the record names both GSK3A and GSK3B
[7] = target: Epidermal growth factor receptor (Homo sapiens) (UniProt P00533); assay: EGFR binders on small-molecule microarrays, primary screen, biochemical, small-molecule microarray, 635 nm fluorescence (AID 1104); details: EGFR binding, higher = more signal;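 further: score merges 667 nm emission intensity with spot signal to noise over triplicate slides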
[8] = target: Follistatin-related protein 3 (Homo sapiens) (UniProt O95633); assay: FSTL3 binders on small-molecule microarrays, primary screen, biochemical, small-molecule microarray, 635 nm fluorescence (AID 1105); details: FSTL3 binding, higher = more signal;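 further: score merges emission near 667 nm and signal to noise per printed spot across three slides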
[9] = target: Dickkopf-related protein 1 (Homo sapiens) (UniProt O94907); assay: DKK1 binders on small-molecule microarrays, primary screen, biochemical, small-molecule microarray, 635 nm fluorescence scan (AID 1106); details: DKK1 binding, higher = more signal;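 further: score merges emission near 667 nm with signal to noise over three replicate slides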
[10] = tested on: Inhibin beta A chain (activin A); assay: INHBA (activin A) binders on microarrays, primary screen, biochemical, small-molecule microarray, 635 nm fluorescence scan (AID 1107); details: small-molecule microarray binding, higher = more signal;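 further: mouse activin A protein probed at 4.33 µg/mL on printed slides; score merges bound-protein fluorescence near 667 nm with spot signal-to-noise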
[11] = tested on: Human papillomavirus type 1a protein E7 (residues 44-93); assay: HPV1a E7 fragment binders on microarrays, primary screen, biochemical, small-molecule microarray, residues 44-93, 635 nm fluorescence (AID 1108); details: small-molecule microarray binding, fluorescence 635 nm; higher = more signal;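 further: E7 fragment applied at 1 µg/mL in TBST for 1 h at 4 C; score combines spot fluorescence with its signal to noise ratio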
[12] = modulators of HCV replicon luciferase signal, primary screen, HCV replication inhibitor project, Huh7 cells, luciferase reporter (AID 1109); details: 48 h, higher = more signal;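 further: huh7 hepatoma cells harbouring a luciferase neomycin HCV replicon reporter; luciferase luminescence as measure of HCV replicon replication; test concentration not given here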
[13] = target: Left-right determination factor 2 (Homo sapiens) (UniProt O00292); assay: LEFTY2 binders on small-molecule microarrays, primary screen, biochemical, small-molecule microarray, 635 nm fluorescence scan (AID 1110); details: LEFTY2 binding, higher = more signal
[14] = target: Calmodulin-1 (Homo sapiens) (UniProt P0DP23); assay: CALM1 binders on microarrays, EGTA buffer, profiling panel, biochemical, small-molecule microarray, Cy5-labelled CALM1 (AID 1111); details: Cy5-CALM1 binding fluorescence, higher = more signal;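 further: labelled calmodulin applied in Tris saline Tween buffer holding calcium plus EGTA and DTT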
[15] = target: Calmodulin-1 (Homo sapiens) (UniProt P0DP23); assay: calcium-bound CALM1 binders on microarrays, profiling panel, artefact control for SMM control-protein annotation, biochemical, small-molecule microarray, Cy5-labelled CALM1, plus calcium (AID 1112); details: Cy5-CALM1 binding fluorescence, higher = more signal;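 further: score merges spot fluorescence with signal to noise from triplicate slides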
[16] = small-molecule microarray binders of probe aWnt5a, primary screen, biochemical, biotinylated probe, 635/667 nm fluorescence (AID 1113); details: higher = more signal; small-molecule microarray, probe aWnt5a, fluorescence unless noted;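 further: score merges 667 nm fluorescence intensity with signal-to-noise per printed feature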
[17] = small-molecule microarray binders of probe aShh, primary screen, biochemical, biotinylated probe, 635/667 nm fluorescence (AID 1114); details: higher = more signal; small-molecule microarray, probe aShh, fluorescence unless noted;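 further: probe is biotin-labelled aShh protein from a stem cell growth factor screen; measures binding of labelled protein to compounds printed on the slide; score merges feature fluorescence at 667 nm with signal-to-noise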
[18] = small-molecule microarray binders of probe aNog, primary screen, biochemical, biotinylated probe, 635/667 nm fluorescence (AID 1115); details: higher = more signal; small-molecule microarray, probe aNog, fluorescence unless noted;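 further: probe is biotinylated aNog protein used at 0.15 µg/mL for 1 h at 4 C; z-score combines 667 nm fluorescence of each spot with its signal to noise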
[19] = target: Torsin-1A-interacting protein 1 (Homo sapiens) (UniProt Q5JTV8); assay: LAP1 binders from COS7 cell lysate, primary screen, small-molecule microarray, 635/667 nm fluorescence (AID 1116); details: COS7-hLAP1 lysate binding, 635 nm fluorescence, higher = more signal
[20] = target: Alpha-bungarotoxin (Bungarus multicinctus) (UniProt P60615); assay: alpha-bungarotoxin binders on microarray, profiling panel, artefact control for SMM control protein annotation, biochemical, small-molecule microarray, Alexa647 label, 635/667 nm fluorescence (AID 1117); details: alpha-BTX-A647 binding fluorescence, higher = more signal
Alpha-bungarotoxin (Bungarus multicinctus), sequence (P60615 whole entry, looked up): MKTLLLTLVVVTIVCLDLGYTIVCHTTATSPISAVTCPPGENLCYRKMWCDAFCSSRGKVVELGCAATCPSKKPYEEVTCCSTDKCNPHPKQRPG

Epidermal growth factor receptor (Homo sapiens), sequence (P00533 whole entry, looked up): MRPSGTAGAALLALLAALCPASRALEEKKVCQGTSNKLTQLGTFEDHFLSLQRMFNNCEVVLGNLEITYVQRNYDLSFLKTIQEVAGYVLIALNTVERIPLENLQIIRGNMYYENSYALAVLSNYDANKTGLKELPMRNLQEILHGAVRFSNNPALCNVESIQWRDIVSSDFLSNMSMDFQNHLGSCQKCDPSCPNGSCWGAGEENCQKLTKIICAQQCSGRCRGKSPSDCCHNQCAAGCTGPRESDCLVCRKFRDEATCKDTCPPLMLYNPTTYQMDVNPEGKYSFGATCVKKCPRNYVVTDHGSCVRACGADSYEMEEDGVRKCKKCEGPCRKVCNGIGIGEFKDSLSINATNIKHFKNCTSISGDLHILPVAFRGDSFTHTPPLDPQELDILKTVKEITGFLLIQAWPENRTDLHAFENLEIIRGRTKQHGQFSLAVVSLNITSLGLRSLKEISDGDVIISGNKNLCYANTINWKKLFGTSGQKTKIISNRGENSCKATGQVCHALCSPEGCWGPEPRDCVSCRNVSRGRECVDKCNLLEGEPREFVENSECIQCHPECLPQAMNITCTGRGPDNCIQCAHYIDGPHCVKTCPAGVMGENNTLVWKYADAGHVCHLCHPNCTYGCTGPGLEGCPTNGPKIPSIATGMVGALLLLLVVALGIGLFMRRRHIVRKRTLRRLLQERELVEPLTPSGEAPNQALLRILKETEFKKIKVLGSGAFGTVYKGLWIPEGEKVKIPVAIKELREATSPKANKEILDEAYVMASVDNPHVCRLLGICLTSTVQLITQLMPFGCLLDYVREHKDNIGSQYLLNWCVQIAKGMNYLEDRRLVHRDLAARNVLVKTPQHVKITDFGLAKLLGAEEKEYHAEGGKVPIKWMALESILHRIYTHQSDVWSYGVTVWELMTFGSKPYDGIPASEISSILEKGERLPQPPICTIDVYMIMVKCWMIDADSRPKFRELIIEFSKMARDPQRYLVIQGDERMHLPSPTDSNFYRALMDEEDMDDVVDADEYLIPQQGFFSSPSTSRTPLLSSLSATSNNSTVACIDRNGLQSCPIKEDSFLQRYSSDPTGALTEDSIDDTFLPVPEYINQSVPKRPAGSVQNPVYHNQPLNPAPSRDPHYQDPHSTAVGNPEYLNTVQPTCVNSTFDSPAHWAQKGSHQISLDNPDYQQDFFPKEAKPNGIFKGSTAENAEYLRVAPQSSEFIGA
Fibroblast growth factor 10 (Homo sapiens), sequence (O15520 whole entry, looked up): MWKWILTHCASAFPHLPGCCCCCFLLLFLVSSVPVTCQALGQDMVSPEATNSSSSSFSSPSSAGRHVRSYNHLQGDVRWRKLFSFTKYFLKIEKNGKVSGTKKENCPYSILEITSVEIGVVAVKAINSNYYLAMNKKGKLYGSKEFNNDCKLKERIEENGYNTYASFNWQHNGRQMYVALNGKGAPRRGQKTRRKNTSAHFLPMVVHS
Torsin-1A-interacting protein 1 (Homo sapiens), sequence (Q5JTV8 whole entry, looked up): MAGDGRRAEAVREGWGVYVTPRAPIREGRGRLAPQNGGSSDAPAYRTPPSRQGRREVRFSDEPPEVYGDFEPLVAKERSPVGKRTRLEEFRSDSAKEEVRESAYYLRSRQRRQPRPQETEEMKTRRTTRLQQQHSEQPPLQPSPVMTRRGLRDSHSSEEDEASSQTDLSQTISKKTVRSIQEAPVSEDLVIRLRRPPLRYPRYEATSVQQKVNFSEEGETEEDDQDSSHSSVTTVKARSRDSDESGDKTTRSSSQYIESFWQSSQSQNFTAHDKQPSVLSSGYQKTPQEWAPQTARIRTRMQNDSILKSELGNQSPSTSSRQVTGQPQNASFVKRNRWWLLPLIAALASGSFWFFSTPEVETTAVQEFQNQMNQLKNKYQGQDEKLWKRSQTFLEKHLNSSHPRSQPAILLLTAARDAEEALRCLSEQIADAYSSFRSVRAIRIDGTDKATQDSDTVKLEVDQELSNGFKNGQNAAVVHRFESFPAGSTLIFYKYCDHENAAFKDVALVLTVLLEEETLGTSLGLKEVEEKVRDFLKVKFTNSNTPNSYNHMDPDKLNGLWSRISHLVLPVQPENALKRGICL
Dickkopf-related protein 1 (Homo sapiens), sequence (O94907 whole entry, looked up): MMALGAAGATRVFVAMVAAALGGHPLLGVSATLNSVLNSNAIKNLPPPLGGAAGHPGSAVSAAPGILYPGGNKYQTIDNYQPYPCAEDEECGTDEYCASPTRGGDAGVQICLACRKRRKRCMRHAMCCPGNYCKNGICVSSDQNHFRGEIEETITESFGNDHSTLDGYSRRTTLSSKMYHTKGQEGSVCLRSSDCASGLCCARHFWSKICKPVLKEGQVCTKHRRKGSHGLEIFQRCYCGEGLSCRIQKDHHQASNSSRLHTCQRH
Left-right determination factor 2 (Homo sapiens), sequence (O00292 whole entry, looked up): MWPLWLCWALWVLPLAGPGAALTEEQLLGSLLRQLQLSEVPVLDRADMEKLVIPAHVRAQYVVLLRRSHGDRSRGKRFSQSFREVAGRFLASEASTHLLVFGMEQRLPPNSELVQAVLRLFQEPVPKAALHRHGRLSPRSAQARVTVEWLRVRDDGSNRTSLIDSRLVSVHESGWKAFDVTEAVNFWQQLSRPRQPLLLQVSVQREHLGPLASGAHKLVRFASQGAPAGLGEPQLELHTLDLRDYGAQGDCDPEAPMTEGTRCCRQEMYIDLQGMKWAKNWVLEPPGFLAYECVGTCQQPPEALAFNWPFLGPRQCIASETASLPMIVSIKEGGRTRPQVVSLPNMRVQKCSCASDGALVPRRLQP
Follistatin-related protein 3 (Homo sapiens), sequence (O95633 whole entry, looked up): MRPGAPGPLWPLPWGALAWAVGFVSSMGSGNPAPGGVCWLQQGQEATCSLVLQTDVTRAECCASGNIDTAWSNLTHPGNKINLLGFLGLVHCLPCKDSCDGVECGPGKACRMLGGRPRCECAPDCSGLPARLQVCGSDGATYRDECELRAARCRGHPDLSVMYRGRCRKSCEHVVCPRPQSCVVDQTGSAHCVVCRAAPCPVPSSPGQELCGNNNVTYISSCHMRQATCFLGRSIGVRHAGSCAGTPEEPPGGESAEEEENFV

SMILES	composite z-score [1]	composite z-score [2]	composite z-score [3]	z-score [4]	composite z-score [5]	composite z-score [6]	composite z-score [7]	composite z-score [8]	composite z-score [9]	composite z-score [10]	composite z-score [11]	z-score [12]	composite z-score [13]	composite z-score [14]	composite z-score [15]	composite z-score [16]	composite z-score [17]	composite z-score [18]	composite z-score [19]	composite z-score [20]
COc1cc2c(cc1O)C(C)N(C)CC2 (stereo unspecified)	-0.528	0.0766	0.34	0.844 (inactive)	-0.0182	-0.951	-0.855	-0.205	-0.227	0.953	-1.75	0.569	-0.603	1.58	1.24	0.0017	-0.0769	-0.343	0.0049	-0.613
c1ccc(-c2cc3c(nc2-c2ccccc2)CCNC3)cc1	0.035	-0.193	-0.165	-0.326 (inactive)	-0.757	-0.598	-0.0212	-0.419	-0.419	1.09	-0.903	-1.32	0.0196	-0.198	-0.0533	-0.184	-0.0626	0.0459	-0.19	0.913
COC(=O)NCC=Cc1nc(CCC=CC(=O)O[C@H]2CC3CC(=O)O[C@@H](C=CCC(C)C)C[C@@H]4CC[C@H](C)[C@@H](C[C@@H](OC)C[C@H](C2)O3)O4)co1	-0.466	-0.445	-0.42	0.659 (inactive)	-0.512	-1.21	-0.633	-0.65	-0.447	0.846	-1.78	-3.46	-0.107	-0.421	-0.409	-0.179	-0.345	-0.0784	0.231	-0.684
CCCc1cc2c(n1Cc1ccc(C)cc1)C(C)C1CN(C(=O)c3ccccc3)C(C)(C(=O)OC)C21 (stereo unspecified)	-0.232	1.69	1.46	-3.92 (inactive)	1.15	0.0952	0.234	1.12	-0.0627	1.28	0.294	-1.33	-0.472	2.63	1.31	0.417	0.769	1	2.25	1.9
CC1N(P(=O)(c2ccccc2)c2ccccc2)CC(O)(c2ccccc2)CC12CC2 (stereo unspecified)	0.639 and 0.752	-0.135 and 1	0.938 and 1.14	0.255 (inactive) and -4.15 (inactive)	-0.115 and 0.145	-0.0785 and -0.283	-0.678 and 0.158	-1.67 and -0.931	-0.657 and -0.814	0.388 and 1.1	1.36 and 0.0155	-0.421 and -1.5	-1.22 and 0.326	-0.0346 and 1.63	0.595 and 1.02	0.151 and -0.131	0.535 and 0.377	0.915 and 1.68	1.23 and 1.28	-0.914 and -0.0679
COC(=O)[C@@]1(Cc2ccc(F)cc2)[C@H]2c3cc(C(=O)N(C)C)[nH]c3C[C@H]2CN1C(=O)c1ccccc1	0.878	0.588 [setting not given]	0.826 [setting not given]	-0.825 [setting not given] (inactive)	0.554	-0.275	-0.157	-0.589	-0.503	0.938	0.717	-0.0885	-0.193	0.366	-0.0836	0.0151 [setting not given]	-0.343 [setting not given]	0.519 [setting not given]	0.125	0.125
COc1cc2c(cc1O)C=[N+](C)CC2	0.136	0.148	-0.0058	0.131 (inactive)	0.668	-0.11	-0.414	0.137	-0.14	1.35	-2.1	-0.0523	-0.0898	-0.683	-0.399	-0.15	-0.138	-0.436	-0.347	-0.596
CCCC=C(CCC)[C@@H](NP(=O)(c1ccccc1)c1ccccc1)c1ccccc1	0.381	-0.17	0.0101	-1.55 (inactive)	0.657	0.79	0.187	0.344	-0.151	0.411	1.28	-1.39	0.943	1.94	0.42	0.208	-0.106	-0.519	0.275	0.44
OCc1ccc(C2=CC(C3CC3)N(Cc3sc4ccccc4c3Cl)CC2)cc1 (stereo unspecified)	1	0.0931	0.274	-0.747 (inactive)	0.458	0.979	0.417	0.48	0.8	1.04	0.794	-1.68	0.401	0.0976	-0.481	-0.103	-0.0146	-0.0662	0.781	1.44
C=C1C=C(Br)C2(OCCCO2)[C@H]2OC12 (stereo partly specified)	–	–	–	–	–	–	–	–	–	–	–	–	–	–	–	–	–	–	–	-0.206
CN1CCC(c2ccc(CO)cc2)=CC1c1cccs1 (stereo unspecified)	0.0161	-0.367	-0.17	-0.0418 (inactive)	-0.474	-0.323	0.0626	0.152	1.55	0.917	-0.895	1.05	-0.0469	-0.0348	-0.556	-0.0685	-0.0769	-0.216	0.238	0.945
CCCc1cc2c(n1CCO)C(C)C1CN(C(=O)c3ccccc3)C(C)(C(=O)OC)C21 (stereo unspecified)	0.677	1.76	1.57	-1.08 (inactive)	0.0807	-0.181	-0.362	0.0815	-0.369	1.24	-0.202	-1.27	-0.258	2.45	1.06	0.353	0.0545	1.85	2.26	2.61
CN1CCc2nc(CO)c(CO)cc2C1	-0.0844	0.0703	-0.445	0.261 (inactive)	0.297	0.702	0.514	0.51	0.323	-0.0175	0.22	-0.365	0.357	-0.192	-0.657	-0.117	-0.138	-0.104	-0.115	-0.0299
C[C@H]1O[C@H]2C3=C(C(=O)[C@@H]4O[C@@H]4[C@@H]3O)[C@@H]1[C@@H]1[C@@H](C)OC=C3[C@@H](O)[C@H]4O[C@H]4C(=O)[C@]312	-0.373	-0.416	-0.399	-1.89 (inactive)	-0.131	-0.572	-0.132	-0.727	0.133	0.38	-1.18	-2.57	-0.107	-0.806	-0.447	-0.125	-0.0553	-0.252	-0.404	0.411
CCCc1cc2c(n1Cc1cccc(Cl)c1)C(C)C1CN(C(=O)c3ccccc3)C(C)(C(=O)OC)C21 (stereo unspecified)	0.922	1.37	1.54	-3.44 (inactive)	0.368	0.146	-0.458	-0.0989	-1.61	1.24	0.226	-2.24	-0.587	2.18	1.37	-0.0445	0.261	1.71	2.22	0.818
CCCc1cc2c(n1Cc1ccco1)C(C)C1CN(C(=O)c3ccccc3)C(C)(C(=O)OC)C21 (stereo unspecified)	1.16	1.6	1.52	1.76 (inactive)	0.505	1.02	0.437	0.715	0.512	1.57	0.0223	-1.28	0.392	1.9	0.425	0.117	0.239	1.65	1.4	0.899
O=P(c1ccccc1)(c1ccccc1)N1CC2(CC2)CC(O)(c2ccccc2)C1 (stereo unspecified)	0.68	0.704	0.969	-3.24 (inactive)	0.11	-0.487	-0.48	-0.672	-0.673	0.72	1.04	-1.06	-1.1	1.04	1.08	0.435	-0.0553	1.6	1.58	0.41
